Test results published in PubChem BioAssay AID1159580 (chemical genetic matrix, 2015).
Screen size: about 5,500 compounds; about 2,000 (36%) were called active. Another 18% or so got no clear call; they are omitted. No stated cut-off is given here; in the data, active means normalized growth mostly below about 0.91 (no sharp cut-off); inconclusive means no clear call, values can overlap the other calls; inactive means mostly above about 0.92. The list shows a part of the results.

Experiment: chemical genetic growth profiling, strain panel (AID 1159580);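 further: tested at 20 µM; growth read once vehicle control cultures reached saturation at 30 °C; 1 = growth at the plate median or of vehicle wells; lower values mean less growth of the strain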
Settings: S. cerevisiae deletion strains, growth OD
[1] = locus YHR030C, strain SLT2, hits give low values
[2] = locus YHR079C, strain IRE1, hits give low values
[3] = locus YJL095W, strain BCK1, hits give low values
[4] = locus YJR066W, strain TOR1, hits give low values
[5] = locus YLR113W, strain HOG1, hits give low values
[6] = locus YNL183C, strain NPR1, hits give low values
[7] = locus YOR231W, strain MKK1, hits give low values
[8] = locus YPL256C, strain CLN2, hits give low values

Measured: normalized growth

CC(N)C(=O)NC(Cc1ccccc1)C(=O)O (centres undefined)
inactive: [1] 0.937 | [2] 0.952 | [3] 0.96 | [4] 0.886 | [5] 1.02 | [6] 0.89 | [7] 0.982 | [8] 0.925

O=C1C(=O)N(CN2CCc3c([nH]c4ccccc34)C2C(F)(F)F)c2ccc(F)cc21 (centres undefined)
inactive: locus YAR019C, strain CDC15, hits give low values 0.978 | locus YBL105C, strain PKC1, hits give low values 0.983 | locus YBR135W, strain CKS1, hits give low values 0.982 | locus YBR136W, strain MEC1, hits give low values 0.974 | locus YBR160W, strain CDC28, hits give low values 0.962 | locus YDL017W, strain CDC7, hits give low values 0.983 | locus YDL028C, strain MPS1, hits give low values 0.975 | locus YDL101C, strain DUN1, hits give low values 0.988 | locus YDL108W, strain KIN28, hits give low values 0.973 | locus YDL132W, strain cdc53, hits give low values 0.972 | locus YDL214C, strain PRR2, hits give low values 0.841 | locus YDR052C, strain DBF4, hits give low values 0.991 | locus YDR054C, strain cdc34, hits give low values 0.974 | locus YDR226W, strain ADK1, hits give low values 0.98 | locus YDR477W, strain SNF1, hits give low values 0.86 | locus YER123W, strain YCK3, hits give low values 0.692 | locus YER133W, strain GLC7, hits give low values 0.894 | locus YFL009W, strain cdc4, hits give low values 0.977 | locus YFL029C, strain CAK1, hits give low values 0.959 | locus YFR003C, strain YPI1, hits give low values 0.981 | locus YFR019W, strain FAB1, hits give low values 0.839 | locus YFR028C, strain CDC14, hits give low values 0.963 | locus YGR040W, strain KSS1, hits give low values 0.891 | locus YGR052W, strain FMP48, hits give low values 0.804 | locus YGR092W, strain DBF2, hits give low values 0.612 | [2] 0.667 | locus YHR082C, strain KSP1, hits give low values 0.614 | locus YHR205W, strain SCH9, hits give low values 0.795 | locus YIL147C, strain SLN1, hits give low values 0.982 | [3] 0.791 | locus YJL128C, strain PBS2, hits give low values 0.934 | locus YJL157C, strain FAR1, hits give low values 0.886 | locus YJR016C, strain ILV3, hits give low values 0.993 | locus YJR066W, strain TOR1 (second series), hits give low values 0.825 | [4] 0.784 | locus YKL048C, strain ELM1, hits give low values 0.879 | locus YKL067W, strain YNK1, hits give low values 0.865 | locus YKL193C, strain SDS22, hits give low values 0.972 | locus YKL203C, strain TOR2, hits give low values 0.934 | locus YLR133W, strain CKI1, hits give low values 0.836 | locus YLR403W, strain SFP1, hits give low values 0.942 | locus YML070W, strain DAK1, hits give low values 0.716 | locus YMR001C, strain CDC5, hits give low values 0.962 | locus YMR205C, strain PFK2 (second series), hits give low values 0.888 | locus YMR277W, strain FCP1, hits give low values 0.947 | locus YNL006W, strain LST8, hits give low values 0.982 | locus YNL020C, strain ARK1, hits give low values 0.741 | locus YNL161W, strain CBK1, hits give low values 0.979 | [6] 0.666 | locus YNL207W, strain RIO2, hits give low values 0.983 | locus YNL222W, strain SSU72, hits give low values 0.98 | locus YNL307C, strain MCK1 (second series), hits give low values 0.682 | locus YOL078W, strain AVO1, hits give low values 0.972 | locus YOL136C, strain PFK27, hits give low values 0.711 | locus YOR061W, strain CKA2, hits give low values 0.917 | locus YOR119C, strain RIO1, hits give low values 0.907 | [7] 0.8 | locus YOR329C, strain SCD5, hits give low values 0.994 | locus YPL031C, strain PHO85, hits give low values 0.82 | locus YPL153C, strain RAD53, hits give low values 0.74 | locus YPL204W, strain HRR25, hits give low values 0.798 | locus YPL209C, strain IPL1, hits give low values 0.987 | locus YPR025C, strain CCL1, hits give low values 0.993 | locus YPR106W, strain ISR1, hits give low values 0.978 | locus YPR111W, strain DBF20, hits give low values 0.969 | strain NNK1, hits give low values 0.981 | strain TSCII, hits give low values 0.958
active: [1] 0.329 | locus YKL101W, strain HSL1, hits give low values 0.711 | [5] 0.726 | [8] 0.471
